Compound activity: PubChem BioAssay, National Center for Advancing Translational Sciences (NCATS)
A selection: hits, their analogues and other compounds. The true share with any hit is near 9.9%.
JMJD2E inh – JMJD2E (human) inhibition | Potency, µM (top dose mostly 57.1 µM), actives largely listed as inhibitors | AID 2147 | hit rate 1.6% among 230,000 | JMJD2E catalytic domain, FDH-coupled NADH fluorescence (FDH is formaldehyde dehydrogenase); also: nearly all actives have a fitted effect of over 50% in size
Target sequence (B2RXH2 1-337 limits assumed): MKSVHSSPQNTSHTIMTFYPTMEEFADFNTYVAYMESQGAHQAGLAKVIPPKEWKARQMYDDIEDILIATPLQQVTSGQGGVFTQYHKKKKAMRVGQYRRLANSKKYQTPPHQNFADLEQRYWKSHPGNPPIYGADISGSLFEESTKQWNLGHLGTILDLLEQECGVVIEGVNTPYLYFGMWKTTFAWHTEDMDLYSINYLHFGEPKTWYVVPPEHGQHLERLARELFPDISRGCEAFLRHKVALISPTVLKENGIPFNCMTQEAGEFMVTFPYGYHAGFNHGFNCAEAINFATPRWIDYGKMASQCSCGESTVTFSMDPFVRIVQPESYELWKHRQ
HPGD inh – blocks human HPGD enzyme activity; AID 894; hit rate 4.3% among 150,000; Potency, µM, usual class: inhibitors; purified HPGD, NADH fluorescence kinetic, PGE2 substrate; P15428; active = well fitted inhibition curve with a large enough effect, not every such curve was filed as active; inconclusive = small, poorly fitted or top-dose-only effect, or another doubt; inactive = no such curve, though single readings can be large or run the other way
Target sequence (P15428 whole entry, looked up): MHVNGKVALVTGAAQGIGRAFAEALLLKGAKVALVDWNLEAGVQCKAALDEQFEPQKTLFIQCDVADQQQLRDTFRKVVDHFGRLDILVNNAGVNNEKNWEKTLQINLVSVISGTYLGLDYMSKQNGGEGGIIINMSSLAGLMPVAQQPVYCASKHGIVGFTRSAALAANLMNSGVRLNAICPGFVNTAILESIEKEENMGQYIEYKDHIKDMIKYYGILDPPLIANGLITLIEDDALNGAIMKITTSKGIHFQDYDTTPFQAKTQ
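20 nM HPGD preincubated 15 min at room temperature with compound in 50 mM Tris-HCl pH 8, 0.01% Tween 20. Started with 1 mM NAD+ and 30 uM prostaglandin E2; NADH fluorescence (360/450 nm) read 5 times over 30-s intervals, last minus first.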
Tau fibril FP – tau fibrillization inhibition (FP). K18 P301L tau heparin fibrillization, Alexa594 FP, 6 h. hit rate 0.39% among 280,000. AID 1468. Potency, µM (doses to about 57.7 µM), most hits filed as inhibitors. P10636; also: nearly all actives have a fitted effect of over 55% in size
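Compound effects on tau fibrillization are measured by Alexa 594 fluorescence polarization (ex 555, em 632 nm). K18 P301L tau is used at 15 uM with 0.24 uM labeled tracer, and 20 uM heparin induces aggregation over 6 hr at 37 C.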
ALDH1A1 block – blocks purified human ALDH1A1 activity | P00352 | Purified ALDH1A1, NADH fluorescence, propionaldehyde substrate | Potency, µM (top dose mostly 75.3 µM), usual class: inhibitors | hit rate 7.3% among 220,000; active = well fitted inhibition curve with a large enough effect, not every such curve was filed as active; inconclusive = small, poorly fitted or top-dose-only effect, or another doubt; inactive = no such curve, though single readings can be large or run the other way
Tau fluor counter – counter-screen for tau fibril formation inhibitors. tau K18 P301L Alexa594 fluorescence, heparin fibrillization. Potency, µM (titrated, usually from 57.7 µM). hit rate 0.93% among 280,000; also: nearly all actives have a fitted effect of over 55% in size
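Human tau K18 P301L (15 uM unlabeled, 0.24 uM Alexa 594-labeled) in 100 mM sodium acetate pH 7 with 20 uM heparin, 6 hr at 37 C. ThT 30 uM added, 1 hr ambient; Alexa 594 FP and total fluorescence read at 555/632 nm.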
Tau fibril ThT – tau fibrillization inhibition (ThT binding). recombinant tau K18 P301L (four-repeat tau fragment), heparin-induced fibrillization, ThT fluorescence. hit rate 2.1% among 270,000. Potency, µM (doses to about 57.4 µM), usual class: inhibitors. P10636. AID 1460; also: nearly all actives have a fitted effect of over 55% in size
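Heparin-induced fibrillization of the P301L-mutant K18 repeat-domain fragment of human tau was followed by ThT binding in quantitative high-throughput format.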
Hits are given with their value; 0 = inactive; ? = inconclusive; - = no result given; [ ] = another dose, or the depositor's remark. Unless noted, calls follow the shape of the dose curve; as a rule, active = well fitted curve in the direction sought with a large enough effect; inconclusive = small, poorly fitted or top-dose-only effect, or another doubt; inactive = no such curve, though single readings can be large; an effect the other way counts as inactive or inconclusive.

SMILES	JMJD2E inh	HPGD inh	Tau fibril FP	ALDH1A1 block	Tau fluor counter	Tau fibril ThT
Cn1cccc1CC(=O)N/N=C/C=C/c1ccco1	0	15.8µM	0	0	0	0
Cc1ccc(OCCn2cc(/C=C3\C(=O)NN(c4ccccc4)C3=O)c3ccccc32)cc1	0	0	?	0	?	7.1µM
Cc1ccc(CSc2ccc(-c3ccc4c(c3)OCO4)nn2)cc1	0	?	?	11.2µM	0	0
CCOC(=O)c1sc(N(Cc2ccccc2)C(=O)COC(=O)c2ccccc2O)nc1C	0	20µM	0	0	0	0
O=C(c1ccc(S(=O)(=O)Cc2ccccc2Cl)c([N+](=O)[O-])c1)N1CCN(c2ccccn2)CC1	0	-	0	17.8µM	?	?
CCC(C)(C)n1nnnc1C(c1cc2cc(C)ccc2[nH]c1=O)N1CCCc2ccccc21 (stereo not given)	0	0	0	0	0	?
CC(C)n1c2ccccc2c2nnc(SCC(=O)Nc3ccccc3C(=O)O)nc21	0	-	0	?	0	0
COc1cc(NC(=O)c2cc3nc(-c4ccc(C)cc4)cc(C(F)(F)F)n3n2)cc(OC)c1OC	-	-	0	-	0	?
COC(=O)[C@@H](NC(=O)N1CCc2nc(COc3ccccc3)c3c(c2C1)CO[C@@H](C)C3)C(C)C	0[11.4 µM]	0	0[11.6 µM]	0[13.5 µM]	0[11.6 µM]	0[11.5 µM]
S=c1[nH]nc(Nc2ccc(Cl)cc2)s1	0	-	0	-	0	0
O=C(Cn1cnc2c(nnn2Cc2ccc(Cl)cc2)c1=O)NCc1ccco1	0	15.8µM	0	?	0	0
Cc1cccc(CCNC(=O)c2ccc3c(c2)N(Cc2ccccc2F)C(=O)c2ccccc2S3)c1	-	-	0	-	0	0
COc1ccccc1/C=C/C(=O)/C=C/c1ccccc1O	?	-	?	-	0	14.1µM
O=C(OCC(=O)N1CCN(C(=O)c2ccco2)CC1)c1sc2cc(F)ccc2c1Cl	0	0	0	28µM	0	0
COc1ccc(CN=CC2=C(O)CNC2=O)cc1	0	0	0	0	0	0
COc1cc2c(cc1OC)CN(CC(=O)NC(=O)NCc1ccccc1)CC2	?	-	0	28µM	0	0
CC(=O)Nc1ccc(C(=O)NC(CC(=O)O)c2ccc(Cl)cc2)cc1 (stereo not given)	0	0	0	0	0	0
CCc1ccc(OCC(=O)NCc2ccco2)c(Br)c1	0	35µM	0	?	0	?
Cc1[nH]c2ccccc2c1CCN(Cc1cccnc1)C(=S)Nc1cccc(F)c1	0	-	?	0	?	0
Cc1nc(NCCCn2ccnc2)c2ccccc2n1	0	0	0	?	0	0
CC1(OC(=O)CCc2ccccc2)C(=O)C=C2C=C(c3ccc(C#N)cc3)N(C(CO)CO)C=C2C1=O (stereo not given)	3.5µM	0	?	0[13.5 µM]	0[11.6 µM]	?
Cc1ccc(C(c2nnnn2Cc2cccs2)N2CCN(Cc3ccc4c(c3)OCO4)CC2)cc1 (stereo not given)	0	0	0	10µM	0	0
O=C1CC(c2ccc(Cl)cc2)CC(=O)C1CS(=O)(=O)c1ccccc1 (stereo not given)	0	-	0	7.08µM	0	?
CCOc1ccc(/C(O)=C2\C(=O)C(=O)N(c3cc(C)on3)C2c2ccccc2OC)cc1 (stereo not given)	0	?	0	22.4µM	0	0
O=C1N=C2N(CCN3CCCCC3)c3ccccc3N2/C1=C\c1ccc([N+](=O)[O-])o1	0	-	?	?	0	?
SMILES	JMJD2E inh	HPGD inh	Tau fibril FP	ALDH1A1 block	Tau fluor counter	Tau fibril ThT
O=c1cc(CSc2nnc(Nc3ccccc3)s2)nc2sccn12	0	18µM	0	0	0	0
O=C(O)c1ccc(-n2nnnc2SCc2ccccc2F)cc1	0	16µM	0	?	0	0
CCc1cc(C(=O)c2ccc(OC)cc2)c(NC(=O)CN2CCCC2)s1	?	-	0	10µM	0	?
COC(=O)c1ccc(CSc2nc3ccccc3c(=O)n2-c2ccc(OC)c(OC)c2)o1	0	0	0	0	0	0
CCc1ccccc1NC(=O)C1CCN(S(=O)(=O)c2ccc3[nH]c(=O)ccc3c2)CC1	-	-	0	-	0	0
Cc1sc2ncn(CC(=O)N(C)c3ccc(C(C)C)cc3)c(=O)c2c1S(=O)(=O)N1CCC(C)CC1	-	-	0	-	0	0
CC(=O)c1ccc(NC(=O)N2C3CCC2CC(O)(c2cccnc2)C3)cc1 (stereo not given)	0	-	0	0	0	0
Cc1ccccc1C(=O)c1c[nH]c(C(N)=O)c1	0	0	0	7.9µM	0	0
Cc1nn2c3c(cnc2c1-c1ccccc1)C(=O)CC(c1ccco1)C3 (stereo not given)	0	0	0	25µM	0	0
COc1ccccc1/C=C/C1(C(=O)NC2CCCC2)CC(=O)N1c1ccccc1 (stereo not given)	?	-	0	-	0	0
COc1ccc(S(=O)(=O)N2CCOCC2)cc1NC(=O)Cc1ccc(Cl)c(Cl)c1	0	0	0	0	0	0
CC(=O)NC(C)c1nc2ccccc2n1CC(=O)NC(C)CCc1ccccc1 (stereo not given)	0	-	0	0	0	0
C/C(=N/NC(=O)Cc1cccn1C)c1ccccc1	0	0	0	17.8µM	0	0
CC1CC(C)(C)Nc2ccc(N=O)cc21 (stereo not given)	0	-	0	10µM	0	0
Cc1ccc(C(=O)C[n+]2cc(Br)cc(Br)c2)cc1	0	-	0	?	0	?
COc1ccc2c(c1)c1c(c(=O)n(Cc3ccccc3)c(=O)n1CC(=O)Nc1cc(C)cc(C)c1)n2C	-	-	0	-	0	0
COc1ccc(OC)c(CNc2ncc(-c3ccc(Cl)cc3)n2C)c1	-	-	0	-	0	?
O=[N+]([O-])c1ccc(/C=N/Nc2nc(N3CCCCCC3)nc(N3CCCCCC3)n2)o1	0	0	0	0	?	?
COC(=O)c1c(NC(=O)CN2CCN(Cc3ccc4c(c3)OCO4)CC2)sc(C)c1C	0	0	0	13µM	0	0
Cc1ccc(N(C(=O)c2cnccn2)C(C(=O)NC2CCCCC2)c2ccc(O)cc2)cc1 (stereo not given)	0	-	0	0	0	0
CC(=O)Nc1ccccc1OCC(=O)N(Cc1ccccc1)C(C)C	0	0	0	0	0	0
Cc1ccc(-n2nnnc2SCC(=O)NNC(=O)c2ccco2)c(C)c1	0	0	0	?	0	0
COc1ccc(CN(C(=O)c2nsc(Cl)c2Cl)C(C(=O)NC2CCCC2)c2ccc(C)cc2)cc1 (stereo not given)	0	0	0	13µM	0	0
Cc1ccc(-n2c(N)c(C(=O)Nc3ccccc3F)sc2=S)cc1C	0	-	0	10µM	0	0
COc1ccc(-c2nnc(SCC(=O)Nc3cccc(Cl)c3C)nc2-c2ccc(OC)cc2)cc1	-	-	0	-	0	0
SMILES	JMJD2E inh	HPGD inh	Tau fibril FP	ALDH1A1 block	Tau fluor counter	Tau fibril ThT
CN1Cc2c(N3CCOCC3)nc(SCc3ccccc3)c(C#N)c2CC1(C)C	0	-	0	?	0	0
CCSc1ncc(Cl)c(C(=O)N(Cc2ccccc2)c2ccc(OC)cc2)n1	-	-	0	-	0	0
O=C(CNS(=O)(=O)c1c(Cl)cccc1Cl)OCC(=O)N1CCN(c2ccccc2)CC1	0	0	0	0	0	0
O=c1nc(/C=C/c2cccn2-c2ccc([N+](=O)[O-])cc2)cc(C(F)(F)F)[nH]1	0	-	0	0	0	?
Cc1c(-c2ccccc2)oc2cc(O)ccc2c1=O	0	0	0	?	0	0
O=C(NCc1cccs1)C1CCC(CNS(=O)(=O)c2ccc(Br)s2)CC1 (stereo not given)	0	0	0	2.82µM	0	0
